{"source": "the supplement of paper PMC6555819", "assay_in_all_cases": "PBM binding z-score (relative to random genomic background probes); higher = stronger binding; sequences stand for … in GC…GCGATTGACAGCGTAGAATGAAGG", "key": {"[1]": {"tested_on": "FXR:RXRa (NR concentration 270 nM, RXRa partner concentration 90 nM)", "how_it_was_run": "(§1)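 Regression normalization was applied to scanned fluorescence from custom Agilent 4×180K protein-binding microarrays. Before scanning, arrays were incubated 1 h with ligand-free nuclear receptor dimers, and binding was detected with antibodies against each partner (one per run). Binding z-scores use the random background probes as reference.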"}, "[2]": {"tested_on": "LXRa:RXRa (NR concentration 270 nM, RXRa partner concentration 90 nM)", "how_it_was_run": "as §1"}, "[3]": {"tested_on": "LXRa homodimer (NR concentration 270 nM)", "how_it_was_run": "as §1"}, "[4]": {"tested_on": "LXRb:RXRa (NR concentration 270 nM, RXRa partner concentration 90 nM)", "how_it_was_run": "as §1"}, "[5]": {"tested_on": "LXRb homodimer (NR concentration 270 nM)", "how_it_was_run": "as §1"}, "[6]": {"tested_on": "PPARa:RXRa (NR concentration 270 nM, RXRa partner concentration 90 nM)", "how_it_was_run": "as §1"}, "[7]": {"tested_on": "PPARg:RXRa (NR concentration 180 nM, RXRa partner concentration 90 nM)", "how_it_was_run": "as §1"}, "[8]": {"tested_on": "PPARg:RXRa 270nM:90nM, anti-RXR (NR concentration 270 nM, RXRa partner concentration 90 nM)", "how_it_was_run": "as §1"}, "[9]": {"tested_on": "PPARg:RXRa 30nM:10nM, anti-RXR (NR concentration 30 nM, RXRa partner concentration 10 nM)", "how_it_was_run": "as §1"}, "[10]": {"tested_on": "PPARg:RXRa 90nM:30nM, anti-RXR (NR concentration 90 nM, RXRa partner concentration 30 nM)", "how_it_was_run": "as §1"}, "[11]": {"tested_on": "PPARg:RXRa DBDmut IVT, anti-RXR (DBD mutation: RXRa K156A/R161A, NR concentration 270 nM, RXRa partner concentration 90 nM)", "how_it_was_run": "as §1"}, "[12]": {"tested_on": "PPARg:RXRa IVT, anti-PPARg (NR concentration 270 nM, RXRa partner concentration 90 nM)", "how_it_was_run": "as §1"}, "[13]": {"tested_on": "PPARg DBDmut:RXRa IVT, anti-PPARg (DBD mutation: PPARg1 K132A/R137A, NR concentration 270 nM, RXRa partner concentration 90 nM)", "how_it_was_run": "as §1"}, "[14]": {"tested_on": "PPARg DBDmut IVT, anti-PPARg (DBD mutation: PPARg1 K132A/R137A, NR concentration 270 nM)", "how_it_was_run": "as §1"}, "[15]": {"tested_on": "PPARg homodimer (NR concentration 180 nM)", "how_it_was_run": "as §1"}, "[16]": {"tested_on": "PXR:RXRa (NR concentration 270 nM, RXRa partner concentration 90 nM)", "how_it_was_run": "as §1"}, "[17]": {"tested_on": "PXR homodimer (NR concentration 270 nM)", "how_it_was_run": "as §1"}, "[18]": {"tested_on": "RARa:RXR (NR concentration 270 nM, RXRa partner concentration 90 nM)", "how_it_was_run": "as §1"}, "[19]": {"tested_on": "RARa homodimer (NR concentration 270 nM)", "how_it_was_run": "as §1"}, "[20]": {"tested_on": "RARb:RXRa (NR concentration 270 nM, RXRa partner concentration 90 nM)", "how_it_was_run": "as §1"}}, "data": [{"sequence": "TATCCTAGGTCATGGGCCAGTATACCACGCGAAC", "values": [{"measurement": "PBM binding z-score", "setting": "[1]", "result": 5}, {"measurement": "PBM binding z-score", "setting": "[2]", "result": 5.58}, {"measurement": "PBM binding z-score", "setting": "[3]", "result": 3.83}, {"measurement": "PBM binding z-score", "setting": "[4]", "result": 3.5}, {"measurement": "PBM binding z-score", "setting": "[5]", "result": 1.69}, {"measurement": "PBM binding z-score", "setting": "[6]", "result": 4.57}, {"measurement": "PBM binding z-score", "setting": "[7]", "result": 5.5}, {"measurement": "PBM binding z-score", "setting": "[8]", "result": 5.51}, {"measurement": "PBM binding z-score", "setting": "[9]", "result": 3.05}, {"measurement": "PBM binding z-score", "setting": "[10]", "result": 4.89}, {"measurement": "PBM binding z-score", "setting": "[11]", "result": 4.23}, {"measurement": "PBM binding z-score", "setting": "[12]", "result": 5.29}, {"measurement": "PBM binding z-score", "setting": "[13]", "result": 1.4}, {"measurement": "PBM binding z-score", "setting": "[14]", "result": 1.68}, {"measurement": "PBM binding z-score", "setting": "[15]", "result": 1.22}, {"measurement": "PBM binding z-score", "setting": "[16]", "result": 2.25}, {"measurement": "PBM binding z-score", "setting": "[17]", "result": 0.762}, {"measurement": "PBM binding z-score", "setting": "[18]", "result": 2.93}, {"measurement": "PBM binding z-score", "setting": "[19]", "result": 1.01}, {"measurement": "PBM binding z-score", "setting": "[20]", "result": 4.06}]}, {"sequence": "CATACAGGATCAGCTAGGCCAGAGTAGGGACGGC", "values": [{"measurement": "PBM binding z-score", "setting": "[1]", "result": -0.21}, {"measurement": "PBM binding z-score", "setting": "[2]", "result": -0.464}, {"measurement": "PBM binding z-score", "setting": "[3]", "result": 0.0266}, {"measurement": "PBM binding z-score", "setting": "[4]", "result": -0.7}, {"measurement": "PBM binding z-score", "setting": "[5]", "result": -0.0365}, {"measurement": "PBM binding z-score", "setting": "[6]", "result": -0.466}, {"measurement": "PBM binding z-score", "setting": "[7]", "result": 0.558}, {"measurement": "PBM binding z-score", "setting": "[8]", "result": -0.422}, {"measurement": "PBM binding z-score", "setting": "[9]", "result": -0.274}, {"measurement": "PBM binding z-score", "setting": "[10]", "result": -0.505}, {"measurement": "PBM binding z-score", "setting": "[11]", "result": -0.103}, {"measurement": "PBM binding z-score", "setting": "[12]", "result": -0.208}, {"measurement": "PBM binding z-score", "setting": "[13]", "result": 0.289}, {"measurement": "PBM binding z-score", "setting": "[14]", "result": 0.351}, {"measurement": "PBM binding z-score", "setting": "[15]", "result": 0.422}, {"measurement": "PBM binding z-score", "setting": "[16]", "result": -0.609}, {"measurement": "PBM binding z-score", "setting": "[17]", "result": -0.0917}, {"measurement": "PBM binding z-score", "setting": "[18]", "result": -0.441}, {"measurement": "PBM binding z-score", "setting": "[19]", "result": 0.241}, {"measurement": "PBM binding z-score", "setting": "[20]", "result": -0.093}]}, {"sequence": "CTCGAAAGGTCCTGCTCAGGTGAGTATACCAAAC", "values": [{"measurement": "PBM binding z-score", "setting": "[1]", "result": 0.485}, {"measurement": "PBM binding z-score", "setting": "[2]", "result": 0.0121}, {"measurement": "PBM binding z-score", "setting": "[3]", "result": -0.23}, {"measurement": "PBM binding z-score", "setting": "[4]", "result": 0.151}, {"measurement": "PBM binding z-score", "setting": "[5]", "result": -0.603}, {"measurement": "PBM binding z-score", "setting": "[6]", "result": 0.515}, {"measurement": "PBM binding z-score", "setting": "[7]", "result": -0.342}, {"measurement": "PBM binding z-score", "setting": "[8]", "result": 0.119}, {"measurement": "PBM binding z-score", "setting": "[9]", "result": -0.0279}, {"measurement": "PBM binding z-score", "setting": "[10]", "result": -0.0509}, {"measurement": "PBM binding z-score", "setting": "[11]", "result": -0.108}, {"measurement": "PBM binding z-score", "setting": "[12]", "result": 0.189}, {"measurement": "PBM binding z-score", "setting": "[13]", "result": 0.172}, {"measurement": "PBM binding z-score", "setting": "[14]", "result": -0.54}, {"measurement": "PBM binding z-score", "setting": "[15]", "result": -0.47}, {"measurement": "PBM binding z-score", "setting": "[16]", "result": -0.11}, {"measurement": "PBM binding z-score", "setting": "[17]", "result": -0.684}, {"measurement": "PBM binding z-score", "setting": "[18]", "result": 0.631}, {"measurement": "PBM binding z-score", "setting": "[19]", "result": -0.103}, {"measurement": "PBM binding z-score", "setting": "[20]", "result": 1.06}]}]}
